In PubChem BioAssay (NCATS):
Inconclusive results are not listed. The source made the active and inactive calls. The call rests on the fitted dose curve; in most records, active means well fitted curve in the direction sought with a large enough effect; inconclusive means small, poorly fitted or top-dose-only effect, or another doubt; inactive means no such curve, though single readings can be large; an effect the other way counts as inactive or inconclusive.

Assays:
HEK293 = assay: Cytotoxic Profiling of Annotated Libraries Using Quantitative High-Throughput Screening (AID 1296008); conditions: Five cell lines viability, CellTiter-Glo ATP luminescence, 48-72 h; max response: stronger effect = lower value; further: nearly all actives have a fitted effect of over 60% in size
Method in brief: (§1)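 Compounds were pin-transferred onto cells and incubated 48 or 72 hr at 37 degree Celsius, 95% humidity. CellTiter-Glo was added, plates sat 10 min at room temperature, then ATP-coupled luminescence was imaged as the viability read-out.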

HaCat = assay: as above; conditions: Five cell lines viability, CellTiter-Glo ATP luminescence, 48-72 h; max response: stronger effect = lower value
Method in brief: as §1

KB-3-1 = assay: as above; conditions: Five cell lines viability, CellTiter-Glo ATP luminescence, 48-72 h; max response: stronger effect = lower value
Method in brief: as §1

NIH3T3 = assay: as above; conditions: Five cell lines viability, CellTiter-Glo ATP luminescence, 48-72 h; max response: stronger effect = lower value
Method in brief: as §1

C33A = assay: Primary qHTS to identify gynecologic anti-cancer compounds using libraries of approved drugs and bioactive compounds (AID 1345084); conditions: Gynecologic cancer cell panel viability, ATPlite luminescence, 48 h; series mostly up to 57.5 µM; further: nearly all actives have a fitted effect of over 55% in size
Method in brief: (§2)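 Cytotoxicity screen measuring ATP content by luciferase luminescence. Each compound is applied at five concentrations for 48 h at 37 C with 5% CO2.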

CAOV3 = assay: as above; conditions: Gynecologic cancer cell panel viability, ATPlite luminescence, 48 h; series mostly up to 57.5 µM
Method in brief: as §2

CASKI = assay: as above; conditions: Gynecologic cancer cell panel viability, ATPlite luminescence, 48 h; series mostly up to 57.5 µM
Method in brief: as §2

Es-2 = assay: as above; conditions: Gynecologic cancer cell panel viability, ATPlite luminescence, 48 h; series mostly up to 57.5 µM
Method in brief: as §2

HeLa = assay: as above; conditions: Gynecologic cancer cell panel viability, ATPlite luminescence, 48 h; series mostly up to 57.5 µM
Method in brief: as §2

Hek293T = assay: as above; conditions: Gynecologic cancer cell panel viability, ATPlite luminescence, 48 h, control line for the selectivity index; series mostly up to 57.5 µM
Method in brief: as §2

JEG-3 = assay: as above; conditions: Gynecologic cancer cell panel viability, ATPlite luminescence, 48 h; series mostly up to 57.5 µM
Method in brief: as §2
On the % scale 0 is the no-effect control and ±100 the full control effect.

C=C(C(=O)O)C1CC(O)C2(C)CCCC(=C)C2C1 (configuration not stated)
inactive: max response (HEK293) 0.173% | max response (HaCat) -8.7% | max response (KB-3-1) -0.72% | max response (NIH3T3) 2.65% | Potency (C33A) | Potency (CAOV3) | Potency (CASKI) | Potency (Es-2) | Potency (HeLa) | Potency (Hek293T) | Potency (JEG-3)

CC1=CC(=O)CC(C)(C)[C@@]1(O)CC[C@@H](C)O[C@@H]1O[C@H](CO)[C@@H](O)[C@H](O)[C@H]1O
inactive: max response (HEK293) -2.25% | max response (HaCat) -28.9% | max response (KB-3-1) 1.23% | max response (NIH3T3) 0.984% | Potency (C33A) | Potency (CAOV3) | Potency (CASKI) | Potency (Es-2) | Potency (HeLa) | Potency (Hek293T) | Potency (JEG-3)

COc1cc(C(=O)O)ccc1OC1OC(CO)C(O)C(O)C1O (configuration not stated)
inactive: max response (HEK293) -3.87% | max response (HaCat) 0.774% | outcome (KB-3-1) | max response (NIH3T3) -5.21% | Potency (C33A) | Potency (CAOV3) | Potency (CASKI) | Potency (Es-2) | Potency (HeLa) | Potency (Hek293T) | Potency (JEG-3)

CN=C(N)NCCCCC/C=C(/C)CC(C)C1OC(=O)C(C)C(O)/C=C/C(C)C(O)CC(O)C(C)C(O)CCC(C)C(O)CC2(O)OC(CC(OC(=O)CC(=O)O)CC(O)CC(O)C(C)C(O)/C(C)=C/CCC1C)CC(O)C2O (configuration not stated)
inactive: max response (HEK293) -1.07% | max response (HaCat) -0.878% | max response (KB-3-1) 1.79% | max response (NIH3T3) 1.75% | activity change, negative = cytotoxicity (C33A) 11.4% [at 11.6 µM] | activity change, negative = cytotoxicity (CAOV3) 12.9% [at 11.6 µM] | activity change, negative = cytotoxicity (CASKI) 9.88% [at 11.6 µM] | activity change, negative = cytotoxicity (Es-2) 0.226% [at 11.6 µM] | activity change, negative = cytotoxicity (HeLa) 3.51% [at 11.6 µM] | activity change, negative = cytotoxicity (Hek293T) 10.1% [at 11.6 µM] | activity change, negative = cytotoxicity (JEG-3) 16% [at 11.6 µM]

CCOCc1nc2c(N)nc3ccccc3c2n1CC(C)(C)O
inactive: max response (HEK293) -5.94% | max response (HaCat) 3.85% | max response (KB-3-1) -7.57% | max response (NIH3T3) -2.04% | Potency (C33A) | Potency (CAOV3) | Potency (CASKI) | Potency (Es-2) | Potency (HeLa) | Potency (Hek293T) | Potency (JEG-3)

C[C@@H]1C(=O)O[C@H]2[C@H](O)C34[C@H]5C[C@@H](C(C)(C)C)C36[C@@H](OC(=O)[C@@H]6O)O[C@@]4(C(=O)O5)[C@@]12O (some centres not stated)
inactive: max response (HEK293) -1.33% | max response (HaCat) -29.1% | max response (KB-3-1) -3.61% | max response (NIH3T3) -2.5% | Potency (C33A) | Potency (CAOV3) | Potency (CASKI) | Potency (Es-2) | Potency (HeLa) | Potency (Hek293T) | Potency (JEG-3)

COC(=O)C1=CO[C@@H](O[C@@H]2O[C@H](CO[C@@H]3O[C@H](COC(=O)/C=C/c4cc(OC)c(O)c(OC)c4)[C@@H](O)[C@H](O)[C@H]3O)[C@@H](O)[C@H](O)[C@H]2O)[C@@H]2C(CO)=CC[C@H]12
inactive: max response (HEK293) 0.174% | max response (HaCat) 4.35% | outcome (KB-3-1) | max response (NIH3T3) -2.41% | Potency (C33A) | Potency (CAOV3) | Potency (CASKI) | Potency (Es-2) | Potency (HeLa) | Potency (Hek293T) | Potency (JEG-3)

CC1(C=O)CC[C@]2(C(=O)O[C@@H]3O[C@H](CO)[C@@H](O)[C@H](O)[C@H]3O)CC[C@]3(C)C(=CCC4[C@@]5(C)C[C@H](O)[C@H](O[C@@H]6OC[C@@H](O)[C@H](O)[C@H]6O)[C@@](C)(CO)C5CC[C@]43C)C2C1 (some centres not stated)
inactive: max response (HEK293) -6.07% | max response (HaCat) -0.307% | outcome (KB-3-1) | max response (NIH3T3) -1.18% | activity change, negative = cytotoxicity (C33A) -2.32% [at 11.6 µM] | activity change, negative = cytotoxicity (CAOV3) -2.27% [at 11.6 µM] | activity change, negative = cytotoxicity (CASKI) 0.835% [at 11.6 µM] | activity change, negative = cytotoxicity (Es-2) -7.22% [at 11.6 µM] | activity change, negative = cytotoxicity (HeLa) -5.1% [at 11.6 µM] | activity change, negative = cytotoxicity (Hek293T) -2.72% [at 11.6 µM] | activity change, negative = cytotoxicity (JEG-3) 12.1% [at 11.6 µM]

COc1ccc([C@@H]2OC[C@H]3[C@@H]2CO[C@@H]3c2ccc(OC3OC(CO)C(O)C(O)C3O)c(OC)c2)cc1OC (some centres not stated)
inactive: max response (HEK293) -3.32% | max response (HaCat) -0.266% | max response (KB-3-1) 8.67% | max response (NIH3T3) -7.42% | Potency (C33A) | Potency (CAOV3) | Potency (CASKI) | Potency (Es-2) | Potency (HeLa) | Potency (Hek293T) | Potency (JEG-3)

O=C(CC1C(=O)Nc2ccccc21)OC[C@H]1O[C@@H](OCCc2ccc(O)cc2)[C@H](O)[C@@H](O)[C@@H]1O (some centres not stated)
inactive: max response (HEK293) 1.16% | max response (HaCat) -16.5% | outcome (KB-3-1) | max response (NIH3T3) -0.494% | Potency (C33A) | Potency (CAOV3) | Potency (CASKI) | Potency (Es-2) | Potency (HeLa) | Potency (Hek293T) | Potency (JEG-3)

C=C(C)C1CC[C@]2(C(=O)O)CC[C@]3(C(=O)O)[C@H](CCC4[C@@]5(C)CC[C@H](O)C(C)(C)C5CC[C@]43C)C12 (some centres not stated)
inactive: max response (HEK293) -5.51% | max response (HaCat) -4.71% | max response (KB-3-1) -4.13% | max response (NIH3T3) -12.2% | Potency (C33A) | Potency (CAOV3) | Potency (CASKI) | Potency (Es-2) | Potency (HeLa) | Potency (Hek293T) | Potency (JEG-3)

C[C@@H]1O[C@@H](O[C@H]2[C@H](O)[C@@H](O[C@@H]3O[C@H](CO)[C@@H](O)[C@H](O[C@@H]4O[C@H](CO)[C@@H](O)[C@H](O)[C@H]4O)[C@H]3O)[C@H](O[C@H]3CC[C@@]4(C)C(=CC[C@@H]5C4CC[C@@]4(C)C5C[C@@H]5OC6(CC[C@@](C)(CO[C@@H]7O[C@H](CO)[C@@H](O)[C@H](O)[C@H]7O)O6)[C@@H](C)[C@@H]54)C3)O[C@@H]2CO)[C@H](O)[C@H](O)[C@H]1OC1OC(CO)C(O)C(O)C1O (some centres not stated)
inactive: max response (HEK293) -4.6% | max response (HaCat) -1.18% | outcome (KB-3-1) | max response (NIH3T3) -4.4% | activity change, negative = cytotoxicity (C33A) 0.138% [at 6.55 µM] | activity change, negative = cytotoxicity (CAOV3) 7.26% [at 6.55 µM] | activity change, negative = cytotoxicity (CASKI) -16.9% [at 6.55 µM] | activity change, negative = cytotoxicity (Es-2) -3.32% [at 6.55 µM] | activity change, negative = cytotoxicity (HeLa) -0.928% [at 6.55 µM] | activity change, negative = cytotoxicity (Hek293T) 3.68% [at 6.55 µM] | activity change, negative = cytotoxicity (JEG-3) 1.09% [at 6.55 µM]

CC(C)[C@@H]1C(=O)N(S(C)(=O)=O)[C@@H]2CCN(C(=O)/C=C/CN3CCCCC3)[C@H]21
inactive: max response (HEK293) -1.35% | max response (HaCat) -0.855% | max response (KB-3-1) 5.42% | max response (NIH3T3) 1.85% | Potency (C33A) | Potency (CAOV3) | Potency (CASKI) | Potency (Es-2) | Potency (HeLa) | Potency (Hek293T) | Potency (JEG-3)

CC(=O)O[C@H]1[C@@H](O)[C@H](O[C@H]2[C@@H]3C=CO[C@@H](O[C@H]4O[C@@H](CO)[C@H](O)[C@@H](O)[C@@H]4O)[C@@H]3[C@@]3(CO)O[C@@H]23)O[C@@H](C)[C@@H]1OC(=O)/C=C/c1ccccc1
inactive: max response (HEK293) 4.7% | max response (HaCat) -2.99% | outcome (KB-3-1) | max response (NIH3T3) -6.79% | Potency (C33A) | Potency (CAOV3) | Potency (CASKI) | Potency (Es-2) | Potency (HeLa) | Potency (Hek293T) | Potency (JEG-3)

C/C(=C\C=C\C(C)C1CCC2(C)C3CCC4C(C)(C)C(=O)CCC45CC35CCC12C)C(=O)O (configuration not stated)
inactive: max response (HEK293) -1.63% | max response (HaCat) -16.2% | max response (KB-3-1) -3.21% | max response (NIH3T3) -13.8% | Potency (C33A) | Potency (CAOV3) | Potency (CASKI) | Potency (Es-2) | Potency (HeLa) | Potency (Hek293T) | Potency (JEG-3)

COc1cc(C(=O)OC[C@@]2(O)CO[C@@H](O[C@H]3[C@H](Oc4ccc(C(=O)O)cc4OC)O[C@H](CO)[C@@H](O)[C@@H]3O)[C@@H]2O)ccc1O
inactive: max response (HEK293) -19.1% | max response (HaCat) 1.78% | outcome (KB-3-1) | max response (NIH3T3) 3.57% | Potency (C33A) | Potency (CAOV3) | Potency (CASKI) | Potency (Es-2) | Potency (HeLa) | Potency (Hek293T) | Potency (JEG-3)

CC(C)(O)c1ccc2c(c1)C(O)C[C@H]1[C@](C)(C(=O)O)CCC[C@]21C (some centres not stated)
inactive: max response (HEK293) 0.619% | max response (HaCat) -7.52% | outcome (KB-3-1) | max response (NIH3T3) 4.86% | Potency (C33A) | Potency (CAOV3) | Potency (CASKI) | Potency (Es-2) | Potency (HeLa) | Potency (Hek293T) | Potency (JEG-3)
